A number with no mark means an inactive call. Calls of active or inactive are those of the source.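 Rule for the calls: active = normalized viability below 100% at a tested concentration; inactive = the rest.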

The first assay is described as follows: ovarian cancer cell viability with rucaparib, profiling panel, oncology-focused library, rucaparib conditional (AID 1508598). The note with it: patient-derived ovarian cancer cells, CellTiter-Glo viability, 144 h; at 0.313 µM; OCI-C5x cells; with rucaparib 10 µM; hits give low values; 100% = cells with rucaparib alone. For orientation: Cellular ATP, detected with luciferase, serves as a proxy for viable cell number.
The term viability denotes a read-out of living cells in per cent, often relative to untreated cells. On to `CC1(C)CNc2cc(NC(=O)c3cccnc3NCc3ccncc3)ccc21`, for which the viability is 122%.
`O=C(Nc1ccccc1-c1cn2c(CN3CCNCC3)csc2n1)c1cnc2ccccc2n1`: the viability is 110%.
In the case of `Cc1cnc(NC(=O)Nc2cc(Br)c(C)cc2OC[C@@H]2CNCCO2)cn1`, the viability was 96% (active).
The same measure, in the same setting: with `N#Cc1c(NC(=O)c2cccc3ccccc23)sc2c1CCCC2` the figure was 119%; with `COc1ccc(-c2ccc3c(N4CCOC[C@@H]4C)nc(N4CCOC[C@@H]4C)nc3n2)cc1CO`, 47.2% (active); with `Nc1nc(Nc2ccc(S(N)(=O)=O)cc2)nn1C(=O)c1c(F)cccc1F`, 93.3% (active).
Same read-out and setting: with `Cc1ccc(F)c(NC(=O)Nc2ccc(-c3cccc4[nH]nc(N)c34)cc2)c1` the figure was 113%.
On the same count and under the same terms, with `COc1ccc(-c2ccc3c(N4CCOCC4)nc(N4C[C@@H](C)O[C@@H](C)C4)nc3n2)cc1CO` the figure was 121%.
`N#CCNC(=O)c1ccc(-c2ccnc(Nc3ccc(N4CCOCC4)cc3)n2)cc1`: the viability was 108%.
`COC(=O)c1ccc2c(C(=Nc3ccc(N(C)C(=O)CN4CCN(C)CC4)cc3)c3ccccc3)c(O)[nH]c2c1`: the viability is 128%.
Turning to `COc1cc2nccc(Oc3ccc(NC(=O)Nc4cc(C)on4)c(Cl)c3)c2cc1OC`, the viability was 133%.

The assay is the same for the next values; noted with them: patient-derived ovarian cancer cells, CellTiter-Glo viability, 144 h; at 0.313 µM; OCI-C5x cells; without rucaparib; hits give low values.
As to `CC1(C)CNc2cc(NC(=O)c3cccnc3NCc3ccncc3)ccc21`, the viability is 126%.
Regarding `O=C(Nc1ccccc1-c1cn2c(CN3CCNCC3)csc2n1)c1cnc2ccccc2n1`, the viability was 108%.
In the case of `Cc1cnc(NC(=O)Nc2cc(Br)c(C)cc2OC[C@@H]2CNCCO2)cn1`, the viability was 98% (active).
Same read-out and setting: with `N#Cc1c(NC(=O)c2cccc3ccccc23)sc2c1CCCC2` the figure was 110%; with `COc1ccc(-c2ccc3c(N4CCOC[C@@H]4C)nc(N4CCOC[C@@H]4C)nc3n2)cc1CO`, 48.1% (active); with `Nc1nc(Nc2ccc(S(N)(=O)=O)cc2)nn1C(=O)c1c(F)cccc1F`, 86.1% (active).
Same read-out and setting: with `Cc1ccc(F)c(NC(=O)Nc2ccc(-c3cccc4[nH]nc(N)c34)cc2)c1` the figure was 107%; with `COc1ccc(-c2ccc3c(N4CCOCC4)nc(N4C[C@@H](C)O[C@@H](C)C4)nc3n2)cc1CO`, 127%.
Consider `N#CCNC(=O)c1ccc(-c2ccnc(Nc3ccc(N4CCOCC4)cc3)n2)cc1`, for which the viability was 105%.
The same measure, in the same setting: then `COC(=O)c1ccc2c(C(=Nc3ccc(N(C)C(=O)CN4CCN(C)CC4)cc3)c3ccccc3)c(O)[nH]c2c1`, with 118%.
Still for that read-out and setting: then `COc1cc2nccc(Oc3ccc(NC(=O)Nc4cc(C)on4)c(Cl)c3)c2cc1OC`, with 109%.

Values taken from PubChem BioAssay.
